Measured values: PubChem BioAssay
Calls of active or inactive are those of the source.

assay: S. pombe growth modifiers, basal conditions – strain 972, OD600, 24 h, no modulator, primary screen (AID 1090);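 further: basal condition with compound alone and no growth modifier present; test concentration not given here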; conditions: S. pombe 972 growth, higher = more signal, called active from +8 up or from −8 down

Structure (SMILES)	z-score
COC(=O)c1c2oc(c1C(=O)OC)C(=O)N[C@@H](C(C)C)Cn1cc(nn1)C1(CCCCC1)NC(=O)N[C@H](CO)CC2	-0.772 (inactive)
COc1ccccc1CN1C(=O)c2ccccc2[C@@]2(Cc3ccccc3N(CCCN(C)C)C2=O)[C@@H]1c1ccc(CO)cc1	-1.23 (inactive)
COC(=O)[C@@]1(Cc2ccc(OC)cc2)[C@H]2c3cc(C(=O)N(C)C)n(Cc4ccc(C(F)(F)F)nc4)c3C[C@H]2CN1C(=O)c1ccccc1	1.7 (inactive)
CC(CO)N1C(=O)[C@@H]2C3C(=O)OCCC/C=C\[C@H]3OC23C=CCN(CCN2CCOCC2)C(=O)[C@@H]13 (stereo not given in full)	-0.802 (inactive)
CCOC(=O)C1=C[C@@H](C(C)C)N(S(=O)(=O)c2ccc(C)cc2)[C@H]1c1ccccc1F	1.51 (inactive)
O=C1O[C@@H](c2ccccc2)[C@@H](c2ccccc2)N2[C@@H](c3ccccc3OCCO)[C@]3(C(=O)Nc4ccc(C#CC5(O)CCCCCC5)cc43)[C@@H](C(=O)N3CCN(c4ncccn4)CC3)[C@H]12	0.961 (inactive)
COC(=O)c1c(CC[C@@H](CO)NC(=O)N[C@@H](Cc2ccccc2)Cn2cc(-c3ccccn3)nn2)oc(C(=O)N2CCOCC2)c1C(=O)OC	0.82 (inactive)
COc1ccc(C(O)C2C=CC3C(=O)N(C)C(=O)C3N2N(c2ccccc2)c2ccccc2)c2ccccc12 (stereo not given)	0.954 (inactive)
CS(=O)(=O)CCOC(=O)C1=CC(CCCO)=CC(c2ccc(CN3CCCC3)cc2)N(Cc2cccc(OC(F)(F)F)c2)C=C1C(=O)OCCS(C)(=O)=O (stereo not given)	-12.9 (active)
C=CC[C@]1(C(=O)N2CCOCC2)N=C(c2ccc(OCCCO)cc2)O[C@H]1c1ccccc1N=[N+]=[N-]	-1.22 (inactive)
CCCCN1CC=CC23O[C@@H]4/C=C\CCCOC(=O)C4[C@H]2C(=O)N(CCCCCO)[C@@H]3C1=O (stereo not given in full)	-0.392 (inactive)
O=C(O)[C@@]1(CCS(=O)(=O)c2ccccc2)N=C(c2ccc(OCCCO)cc2)O[C@H]1c1ccccc1	-5.25 (inactive)
COc1ccc([Si](C)(C)[C@@H]2[C@@H](CC(=O)N3Cc4ccccc4C[C@H]3CO)O[C@]3(C(=O)N(Cc4cccc(N5CCC5=O)c4)c4ccccc43)[C@H]2C)cc1	0.589 (inactive)
O=C1OCCC=C[C@H]2OC34C=CCN(c5ccc(Cl)cc5)C(=O)[C@H]3N(CCCO)C(=O)[C@@H]4C12 (stereo not given in full)	-1.36 (inactive)
CCCCCCCCCCC(O)C1C=CC2C(=O)NC(=O)C2N1Nc1ccc(Cl)cc1Cl (stereo not given)	-0.451 (inactive)
C=CCC(OC(C)=O)[C@@H]1[C@@H](N(Cc2ccc(-c3ccccc3)cc2)C(=O)Cc2ccc(F)cc2)c2cc(OCCCO)ccc2N1C(=O)c1ccc2ccccc2c1 (stereo not given in full)	0.135 (inactive)
COCC(=C=CC[C@H](O)c1cccc(OCCO)c1)C[C@H](O)c1cc(Cl)cc(Cl)c1O	-0.6 (inactive)
Cc1ccc(/C=C/C=O)cc1	-4.06 (inactive)

Structure (SMILES)	z-score
C=C(CCCC)/C(=C/C[C@H](OC(C)=O)c1ccc(OCCO)cc1)c1cnc2ccccc2c1	-1.83 (inactive)
COc1cc2c(cc1O)C=[N+](Cc1cc3c(cc1Br)OCO3)CC2	-9.96 (active)
CCCCCCc1nc(-c2ccc(-c3ccc(Cl)c(Cl)c3)o2)c(C)c2c1[Si](C(C)C)(C(C)C)OC2	-3.62 (inactive)
COCCCNC(=O)[C@]1(Cc2ccccc2)N=C(c2ccc(OCCCO)cc2)O[C@@H]1c1ccccc1CN=[N+]=[N-]	1.05 (inactive)
[N-]=[N+]=Nc1ccccc1C[C@@]1(C(=O)N2CCCCC2)N=C(c2ccc(OCCCO)cc2)O[C@@H]1c1ccccc1	-2.65 (inactive)
C=CCN(Cc1ccccc1)C(=O)C(c1cccs1)N(C(=O)/C=C\C(=O)O)c1ccc(CCOCCO)cc1 (stereo not given)	0.246 (inactive)
[N-]=[N+]=NCc1ccccc1[C@H]1OC(c2ccc(OCCCO)cc2)=N[C@@]1(Cc1ccccc1)C(=O)N1CCCCC1	-0.575 (inactive)
CC(C)(C)OC(=O)CC[C@]1(C(=O)NCCN2CCOCC2)COC(c2ccc(OCCCO)cc2)=N1	0.41 (inactive)
COC(=O)[C@@]1(Cc2ccc(OC)cc2)[C@H]2c3cc(C(=O)N4CCCC4)n(CCCNc4ncc(C(F)(F)F)cc4Cl)c3C[C@H]2CN1C(=O)c1ccccc1	1.11 (inactive)
COCCOC(=O)N1C(=O)[C@@]2(c3ccccc31)[C@H](C(N)=O)[C@H]1C(=O)O[C@H](c3ccccc3)[C@H](c3ccccc3)N1[C@@H]2c1ccc(O)cc1	-1.3 (inactive)
CC(=O)NCCCC[C@@H]1NC(=O)[C@H]2C[C@@H](C(=O)NCCCCCNC(=O)CS)[C@@H](c3ccc(O)cc3)N2C1=O	0.0772 (inactive)
CCOc1ccc(N2C(=O)CSC2c2cccc([N+](=O)[O-])c2)cc1 (stereo not given)	0.527 (inactive)
COc1ccc(C(=O)Nc2ccc(CN3C(=O)[C@]4(O[C@H](CC(=O)N5CCC[C@H]5CO)[C@@H]([Si](C)(C)c5ccc(OC)cc5)[C@@H]4C)c4ccccc43)cc2)cc1	0.173 (inactive)
C=C(CCCC)C(=O)CC[C@H](OC(=O)c1cccnc1)c1ccc(OCCO)cc1	-3.48 (inactive)
COC(=O)c1c(CC[C@@H](CO)NC(=O)NCCc2c[nH]c3ccccc23)oc(C(=O)Cc2ccccc2)c1C(=O)OC	0.215 (inactive)
COC(=O)C(CC#Cc1ccc2c(c1)[C@]1(C(=O)N2)[C@H](c2ccccc2OCCO)N2[C@H](c3ccccc3)[C@H](c3ccccc3)OC(=O)[C@H]2[C@@H]1C(=O)O)C(=O)OC	0.521 (inactive)
CN(C)CCCC[C@@H]1NC(=O)[C@H]2C[C@@H](C(=O)NCCCCCN)[C@@H](c3cccc(OCCO)c3)N2C1=O	-5.79 (inactive)
